Results from PubChem BioAssay (NCATS).
Records with an inconclusive call do not appear. The source made the active and inactive calls. Unless noted, the call rests on the fitted dose curve; in most records, active means well fitted curve in the direction sought with a large enough effect; inconclusive means small, poorly fitted or top-dose-only effect, or another doubt; inactive means no such curve, though single readings can be large; an effect the other way counts as inactive or inconclusive.

Tests used:
[1] = molecular target: Nuclear receptor subfamily 1 group I member 3 (Homo sapiens) (UniProt Q14994); test: Primary qHTS for antagonist of constitutive androstane receptor (CAR) against the NCATS DSHEA and TCM libraries (AID 1794836)
Summary of the method: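 HepG2 cells stably carrying hCAR and a CYP2B6 luciferase reporter (2,500 cells/well) attached for 5 h, then received compounds with 48 uM CITCO for 24 h at 37C. ONE-Glo luminescence read antagonism; CellTiter-Fluor (405/540 nm) gave viability.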

[2] = KB-8-5-11 P-gp reporter qHTS against the NCATS DSHEA and TCM libraries (AID 1919977); further: 0% is about no effect
Summary of the method: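 CellTiter-Glo luminescence after ~72 h exposure at 37C gave viability of KB-8-5-11 cells, the P-gp-overexpressing subline. Substances were titrated; colchicine was omitted from assay medium.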

[3] = molecular target: ATP-dependent 6-phosphofructokinase (Trypanosoma brucei brucei) (UniProt O15648); test: qHTS Assay to Find Inhibitors of T. brucei phosphofructokinase: hit validation (AID 492961); further: potency means the concentration at half of the fitted maximal effect
Summary of the method: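 Reaction: 0.1 M triethanolamine pH 8.0, 5 mM MgCl2, F6P 0.5 mM, ATP 0.1 mM, PFK 1.25 nM, 45 min RT. Read-out: ADP-Glo luminescence. Analysis: concentration-response fits, classed by r2 and efficacy.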

[4] = molecular target: Luciferin 4-monooxygenase (Photinus pyralis) (UniProt P08659); test: Biochemical firefly luciferase enzyme assay for NPC (AID 624030); further: potency means the concentration at half of the fitted maximal effect; nearly all actives have a fitted effect of over 70% in size
Summary of the method: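 Counter-screen for direct inhibition of the luciferase enzyme by approved-drug library compounds, run at 10 nM enzyme in 50 mM Tris acetate (final). Luminescence was read within 5 min of enzyme-buffer addition and normalized to PTC124 versus DMSO (0%).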

[5] = S16 Schwann cell viability assay (CellTiter-Glo assay) (AID 624031); further: potency means the concentration at half of the fitted maximal effect; nearly all actives have a fitted effect of over 70% in size
Summary of the method: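 Counter-screen for cytotoxicity: parental S16 rat Schwann cells lacking the PMP22 reporters, treated 24 h with compound, viability from cellular ATP by CellTiter-Glo luminescence, normalized to DMSO (0%) and no-cell wells.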

[6] = S16 Schwann cell PMP22 intronic element firefly luciferase assay (AID 624032); further: potency means the concentration at half of the fitted maximal effect; nearly all actives have a fitted effect of over 30% in size
Summary of the method: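 Rat S16 Schwann cells stably carrying a PMP22 intronic element-driven Fluc reporter were seeded overnight, then exposed to compounds for 24 h at 37 °C. Luminescence was normalized to PTC124 (positive control) and DMSO (0% activity).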

[7] = NCATS anti-infectives library activity on HEK293 viability as a counter-qHTS vs the C. elegans viability qHTS (AID 1745854);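 further: potency means the concentration at half of the fitted maximal effect; HEK293 cells exposed to compounds for 24 hr before the viability read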
Summary of the method: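 Counter-screen for cytotoxicity: HEK293, 24 hr, 37C, compounds up to 41.7 uM final (a dilution series, 1:5). Readout CellTiter-Glo luminescence, 10 min RT. Digitonin control, 83.3 uM final.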

[8] = NCATS anti-infectives library activity on the primary C. elegans qHTS viability assay (AID 1745855; calls by dose curve; further: potency means the concentration at half of the fitted maximal effect)
Summary of the method: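 GFP read-out by 488 nm laser cytometry at day 0, 3 and 7, gated on object perimeter, area and peak intensity, scored viability of PE254-GFP-FLuc worms exposed to compound in S medium with bacterial capsules at 21 °C.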

[9] = qHTS profiling for inhibitors of Plasmodium falciparum proliferation (AID 504749); further: nearly all actives have a fitted effect of over 60% in size; further: potency means the concentration at half of the fitted maximal effect;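 on activity, negative = inhibition: 0% = DMSO vehicle and full inhibition = artemisinin control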; settings: P. falciparum in erythrocytes, SYBR Green DNA, 72 h, at 28.7 µM (top of the series)
Summary of the method: (§1)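 Quantitative HTS: compounds pinned into medium, infected erythrocytes added (0.3% parasitemia, 2.5% hematocrit), 72 h culture at 37 C under 5% CO2. Saponin/Triton lysis with SYBR Green I, overnight RT, then fluorescence read.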

7G8 = test: as above; settings: P. falciparum in erythrocytes, SYBR Green DNA, 72 h; series mostly up to 12.8 µM
Summary of the method: as §1

C2A = test: as above; settings: P. falciparum in erythrocytes, SYBR Green DNA, 72 h; series mostly up to 28.7 µM
Summary of the method: as §1

CP185 = test: as above; settings: P. falciparum in erythrocytes, SYBR Green DNA, 72 h; series mostly up to 28.7 µM
Summary of the method: as §1

CP191 = test: as above; settings: P. falciparum in erythrocytes, SYBR Green DNA, 72 h; series mostly up to 28.7 µM
Summary of the method: as §1

CP192 = test: as above; settings: P. falciparum in erythrocytes, SYBR Green DNA, 72 h; series mostly up to 28.7 µM
Summary of the method: as §1

CP215 = test: as above; settings: P. falciparum in erythrocytes, SYBR Green DNA, 72 h; series mostly up to 28.7 µM
Summary of the method: as §1

CP217 = test: as above; settings: P. falciparum in erythrocytes, SYBR Green DNA, 72 h; series mostly up to 28.7 µM
Summary of the method: as §1

CP237 = test: as above; settings: P. falciparum in erythrocytes, SYBR Green DNA, 72 h; series mostly up to 28.7 µM
Summary of the method: as §1

CP238 = test: as above; settings: P. falciparum in erythrocytes, SYBR Green DNA, 72 h; series mostly up to 28.7 µM
Summary of the method: as §1

CP260 = test: as above; settings: P. falciparum in erythrocytes, SYBR Green DNA, 72 h; series mostly up to 28.7 µM
Summary of the method: as §1

CP268 = test: as above; settings: P. falciparum in erythrocytes, SYBR Green DNA, 72 h; series mostly up to 28.7 µM
Summary of the method: as §1

CP269 = test: as above; settings: P. falciparum in erythrocytes, SYBR Green DNA, 72 h; series mostly up to 28.7 µM
Summary of the method: as §1

CP286 = test: as above; settings: P. falciparum in erythrocytes, SYBR Green DNA, 72 h; series mostly up to 28.7 µM
Summary of the method: as §1

CP305 = test: as above; settings: P. falciparum in erythrocytes, SYBR Green DNA, 72 h; series mostly up to 28.7 µM
Summary of the method: as §1

CP335 = test: as above; settings: P. falciparum in erythrocytes, SYBR Green DNA, 72 h; series mostly up to 12.8 µM
Summary of the method: as §1

DIV14 = test: as above; settings: P. falciparum in erythrocytes, SYBR Green DNA, 72 h; series mostly up to 28.7 µM
Summary of the method: as §1

DIV17 = test: as above; settings: P. falciparum in erythrocytes, SYBR Green DNA, 72 h; series mostly up to 28.7 µM
Summary of the method: as §1

Dd2 = test: as above; settings: P. falciparum in erythrocytes, SYBR Green DNA, 72 h; series mostly up to 28.7 µM
Summary of the method: as §1

ECU = test: as above; settings: P. falciparum in erythrocytes, SYBR Green DNA, 72 h; series mostly up to 28.7 µM
Summary of the method: as §1

FAB9 = test: as above; settings: P. falciparum in erythrocytes, SYBR Green DNA, 72 h; series mostly up to 28.7 µM
Summary of the method: as §1

GB4 = test: as above; settings: P. falciparum in erythrocytes, SYBR Green DNA, 72 h; series mostly up to 28.7 µM
Summary of the method: as §1

HB3 = test: as above; settings: P. falciparum in erythrocytes, SYBR Green DNA, 72 h; series mostly up to 28.7 µM
Summary of the method: as §1

JCK = test: as above; settings: P. falciparum in erythrocytes, SYBR Green DNA, 72 h; series mostly up to 28.7 µM
Summary of the method: as §1

P93_24 = test: as above; settings: P. falciparum in erythrocytes, SYBR Green DNA, 72 h; series mostly up to 28.7 µM
Summary of the method: as §1

P94_40 = test: as above; settings: P. falciparum in erythrocytes, SYBR Green DNA, 72 h; series mostly up to 28.7 µM
Summary of the method: as §1

PAD = test: as above; settings: P. falciparum in erythrocytes, SYBR Green DNA, 72 h; series mostly up to 28.7 µM
Summary of the method: as §1

PC15 = test: as above; settings: P. falciparum in erythrocytes, SYBR Green DNA, 72 h; series mostly up to 28.7 µM
Summary of the method: as §1

PC26 = test: as above; settings: P. falciparum in erythrocytes, SYBR Green DNA, 72 h; series mostly up to 28.7 µM
Summary of the method: as §1

PC49 = test: as above; settings: P. falciparum in erythrocytes, SYBR Green DNA, 72 h; series mostly up to 28.7 µM
Summary of the method: as §1

SC27B = test: as above; settings: P. falciparum in erythrocytes, SYBR Green DNA, 72 h; series mostly up to 28.7 µM
Summary of the method: as §1

TAB113 = test: as above; settings: P. falciparum in erythrocytes, SYBR Green DNA, 72 h; series mostly up to 28.7 µM
Summary of the method: as §1

TAB165 = test: as above; settings: P. falciparum in erythrocytes, SYBR Green DNA, 72 h; series mostly up to 28.7 µM
Summary of the method: as §1

W2 = test: as above; settings: P. falciparum in erythrocytes, SYBR Green DNA, 72 h; series mostly up to 12.8 µM
Summary of the method: as §1

Chain of Nuclear receptor subfamily 1 group I member 3 (Homo sapiens) (Q14994 whole entry, looked up): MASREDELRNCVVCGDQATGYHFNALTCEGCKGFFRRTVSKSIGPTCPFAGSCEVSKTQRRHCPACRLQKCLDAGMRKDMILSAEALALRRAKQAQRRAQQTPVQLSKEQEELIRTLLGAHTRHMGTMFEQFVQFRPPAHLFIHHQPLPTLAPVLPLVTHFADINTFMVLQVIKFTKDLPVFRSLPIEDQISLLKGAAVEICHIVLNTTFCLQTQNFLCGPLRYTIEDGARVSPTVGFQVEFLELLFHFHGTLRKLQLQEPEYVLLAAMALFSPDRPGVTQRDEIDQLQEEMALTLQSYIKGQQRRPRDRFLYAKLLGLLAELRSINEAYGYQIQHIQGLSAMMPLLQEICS
Chain of Luciferin 4-monooxygenase (Photinus pyralis) (P08659 whole entry, looked up): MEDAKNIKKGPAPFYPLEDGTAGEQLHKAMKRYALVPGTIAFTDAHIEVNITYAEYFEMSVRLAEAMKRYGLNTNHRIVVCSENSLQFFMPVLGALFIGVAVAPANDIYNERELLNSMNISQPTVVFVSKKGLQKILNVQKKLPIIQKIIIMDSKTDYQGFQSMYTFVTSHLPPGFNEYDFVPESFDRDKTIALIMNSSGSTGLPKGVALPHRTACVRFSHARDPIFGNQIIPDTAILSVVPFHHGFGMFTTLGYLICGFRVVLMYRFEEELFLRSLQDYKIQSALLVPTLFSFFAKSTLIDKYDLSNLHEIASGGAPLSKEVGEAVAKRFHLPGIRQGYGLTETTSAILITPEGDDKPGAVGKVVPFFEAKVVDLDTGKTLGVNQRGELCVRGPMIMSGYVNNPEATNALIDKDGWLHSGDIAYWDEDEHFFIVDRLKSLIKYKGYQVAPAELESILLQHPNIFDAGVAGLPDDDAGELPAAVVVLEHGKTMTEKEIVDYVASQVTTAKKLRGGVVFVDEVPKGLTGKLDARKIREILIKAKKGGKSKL
Chain of ATP-dependent 6-phosphofructokinase (Trypanosoma brucei brucei) (O15648 whole entry, looked up): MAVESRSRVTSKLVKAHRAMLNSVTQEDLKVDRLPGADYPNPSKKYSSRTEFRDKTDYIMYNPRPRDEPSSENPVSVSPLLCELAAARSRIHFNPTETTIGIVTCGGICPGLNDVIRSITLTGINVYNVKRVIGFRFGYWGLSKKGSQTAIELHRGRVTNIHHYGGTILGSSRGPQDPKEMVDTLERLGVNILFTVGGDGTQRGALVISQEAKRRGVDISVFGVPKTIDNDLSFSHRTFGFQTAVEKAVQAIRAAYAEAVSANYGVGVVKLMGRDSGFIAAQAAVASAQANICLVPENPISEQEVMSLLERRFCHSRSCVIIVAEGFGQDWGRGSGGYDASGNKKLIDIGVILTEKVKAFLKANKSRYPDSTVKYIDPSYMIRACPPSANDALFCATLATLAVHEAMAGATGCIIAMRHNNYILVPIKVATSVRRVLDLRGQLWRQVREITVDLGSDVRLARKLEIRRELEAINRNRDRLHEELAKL

CC(C)=CCCC(C)(OC1OC(COC2OC(CO)C(O)C2O)C(O)C(O)C1O)C1CCC2(C)C1C(O)CC1C3(C)CCC(OC4OC(CO)C(O)C(O)C4OC4OC(CO)C(O)C(O)C4O)C(C)(C)C3CCC12C (configuration not stated)
inactive: Potency [1] | Potency [2]

O=c1cc(-c2ccc(O)cc2)oc2cc(O[C@@H]3O[C@H](CO)[C@@H](O)[C@H](O)[C@H]3O[C@@H]3OC[C@](O)(CO)[C@H]3O)cc(O)c12
inactive: Potency [1] | Potency [2]

C=C1C[C@@]23CC[C@H]4[C@@](C)(CCC[C@@]4(C)C(=O)O[C@@H]4O[C@H](CO)[C@@H](O)[C@H](O)[C@H]4O)[C@@H]2CC[C@]1(O[C@@H]1O[C@H](CO)[C@@H](O)[C@H](O[C@@H]2O[C@H](CO)[C@@H](O)[C@H](O)[C@H]2O)[C@H]1O[C@@H]1O[C@@H](C)[C@H](O)[C@@H](O)[C@H]1O)C3
inactive: Potency [1] | Potency [2]

[Hg+][c]1ccccc1
active: Potency [3] 11.2 µM | Potency [4] 8.09 µM | Potency [5] 1.14 µM | Potency [6] 1.02 µM | Potency [7] 2 µM | Potency [8] 8.16 µM | Potency (7G8) 1.78 µM | Potency (CP192) 12 µM | Potency (CP215) 10.7 µM | Potency (CP268) 9.53 µM | Potency (CP269) 15.1 µM | Potency (CP305) 10.7 µM | Potency (CP335) 10.7 µM | Potency (DIV14) 9.53 µM | Potency (DIV17) 13.5 µM | Potency (FAB9) 7.08 µM | Potency (GB4) 9.53 µM | Potency (JCK) 11.2 µM | Potency (PC15) 7.94 µM | Potency (PC26) 12 µM | Potency (PC49) 3.55 µM | Potency (W2) 12 µM
inactive: activity, negative = inhibition ([9]; parasite line A) 13.8% | activity, negative = inhibition ([9]; parasite line B) -0.414% | Potency (C2A) | Potency (CP185) | Potency (CP191) | Potency (CP217) | Potency (CP237) | Potency (CP238) | Potency (CP260) | Potency (CP286) | Potency (Dd2) | Potency (ECU) | Potency (HB3) | Potency (P93_24) | Potency (P94_40) | Potency (PAD) | Potency (SC27B) | Potency (TAB113) | Potency (TAB165)
